Luc counter – Counterscreen for Luciferase (Kinase-Glo TM) Inhibition | Luciferin 4-monooxygenase (Photuris pensylvanica), Q27757 | hit rate 0.28% among 200,000 | Kinase-Glo luciferase, ATP luminescence, 8 min | Potency, µM (highest dose often 38.3 µM), usual class: inhibitors; note: nearly all actives have a fitted effect of over 60% in size
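Recombinant Kinase-Glo luciferase, 10 uM ATP (linear range), luciferin; imidazole pH 7.2 / KCl / MgCl2 / Tween / BSA buffer; 8 min RT; luminescence.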
Rab9 prom act – qHTS Assay for Rab9 Promoter Activators; Huh7 Rab9 promoter-luciferase reporter, luminescence, 24 h; Potency, µM (titrated, usually from 9.22 µM), hits mostly activators; hit rate 2.8% among 320,000; AID 485297, 2010; note: nearly all actives have a fitted effect of over 60% in size
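Huh7 reporter line, Rab9 promoter upstream of luciferase. Compound exposure 24 h at 37 °C in reduced-serum medium with 10% FBS. Read-out: luminescence.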
FLuc counter – qHTS profiling assay for firefly luciferase inhibitor/activator using purifed enzyme and Km concentrations of substrates (counterscreen for miR-21 project). hit rate 6.9% among 360,000. purified FLuc, Km substrates, luminescence inhibition. Luciferin 4-monooxygenase (Photinus pyralis), P08659. Potency, µM (highest dose often 57.5 µM), usual class: inhibitors. AID 588342, 2011; note: nearly all actives have a fitted effect of over 55% in size
Target sequence (P08659 whole entry, looked up): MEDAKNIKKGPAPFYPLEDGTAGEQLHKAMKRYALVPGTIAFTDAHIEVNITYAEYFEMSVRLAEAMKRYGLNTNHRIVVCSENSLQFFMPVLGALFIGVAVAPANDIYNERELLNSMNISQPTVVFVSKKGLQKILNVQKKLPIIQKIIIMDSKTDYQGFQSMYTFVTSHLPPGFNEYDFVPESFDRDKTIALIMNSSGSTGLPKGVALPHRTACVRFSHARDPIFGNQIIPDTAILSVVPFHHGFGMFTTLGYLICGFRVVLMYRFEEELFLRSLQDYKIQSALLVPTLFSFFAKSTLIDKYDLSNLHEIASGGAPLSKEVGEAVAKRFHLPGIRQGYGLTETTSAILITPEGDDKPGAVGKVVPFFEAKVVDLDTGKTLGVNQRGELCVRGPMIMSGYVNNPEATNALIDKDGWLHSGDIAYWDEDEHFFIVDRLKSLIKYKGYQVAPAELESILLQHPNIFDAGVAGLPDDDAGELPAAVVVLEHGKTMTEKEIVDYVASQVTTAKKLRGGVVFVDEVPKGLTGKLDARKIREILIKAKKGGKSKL
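Purified P. pyralis luciferase, 10 nM final, with Km-level 10 uM D-luciferin and 10 uM ATP in 50 mM Tris acetate pH 7.5, 10 mM Mg acetate, 0.01% Tween-20, 0.05% BSA; 6-point qHTS titration about 60 µM downward; luminescence read.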
NPC1 promoter act – qHTS Assay for NPC1 Promoter Activators; Potency, µM (top dose mostly 9.22 µM), most hits filed as activators; Huh7 NPC1 promoter luciferase reporter, 24 h; hit rate 2.4% among 320,000; note: nearly all actives have a fitted effect of over 60% in size
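Stably transfected Huh7 (NPC1 promoter→luciferase), 1500 cells/well in Opti-MEM + 10% FBS, 2 h settle, then compound 24 h at 37 °C. Luminescence after 10 min with Amplite reagent.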
SMN2 splice up – qHTS Assay for Enhancers of SMN2 Splice Variant Expression; HEK293 SMN2-luciferase splicing reporter, luminescence, 30-36 h; Potency, µM (doses to about 46.1 µM), hits mostly activators; hit rate 2.8% among 210,000; AID 1458, 2008; note: nearly all actives have a fitted effect of over 55% in size
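HEK293 cells carry an SMN2 […]–luciferase reporter in which exon 7 inclusion puts luciferase in frame. Cells were plated 10-12 h before compound addition, then incubated 30-36 h at 37C. ONE-Glo luminescence was read; sodium butyrate at 4.5 mM final served as control.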
Numbers stand for hits; 0 = inactive; ? = inconclusive; - = no result given; [ ] = dose if it differs, or a comment. A selection: hits, their analogues and other compounds. The true share with any hit is near 7.3%. Calls come from the whole dose curve; as a rule, active = well fitted curve in the direction sought with a large enough effect; inconclusive = small, poorly fitted or top-dose-only effect, or another doubt; inactive = no such curve, though single readings can be large; an effect the other way counts as inactive or inconclusive.

SMILES	Luc counter	Rab9 prom act	FLuc counter	NPC1 promoter act	SMN2 splice up
Cc1cc2c(cc1NC(=O)c1ccccc1Cl)n(C)c(=O)c(=O)n2C	-	-	0	-	-
CC(C)(CC(=O)O)Cc1nc(-c2ccc(Cl)cc2)no1	0	0	27µM	0	0
CN(C)c1ccc(C(=O)Nc2c(C(=O)NC(C)(C)C)oc3ccccc23)cc1	-	-	0	-	-
COc1ccc(C(=O)Nc2ccc(C(=O)N3CCOCC3)cc2)cc1OC	-	0	?	0	-
CCOC(=O)CNC(=O)CSc1ccc(-c2nc3ccccc3[nH]2)cn1	-	0	?	0	-
COc1cccc(-c2nnc3sc(-c4cccs4)nn23)c1	0	2.8µM	?	3.2µM	?
CCc1ccc(CNC(=O)C(C)n2ccc3cc(S(=O)(=O)N4CCCCCC4)ccc32)cc1 (configuration not stated)	-	-	0	-	-
COCCCN=Cc1c(C)[nH]n(-c2ccc(Br)c(C)c2)c1=O	0	0.5µM	1.3µM	1.4µM	2.8µM
CCOC(=O)C1CCN(C(=S)Nc2ccccc2)CC1	0	0	0	0	-
CCOC(=O)c1c(S(=O)(=O)NCC(=O)Nc2ccc(C(C)=O)cc2)c(C)n(C)c1C	-	-	0	-	-
Fc1ccccc1NC(=S)N/N=C/c1ccccc1Br	0	3.2µM	13µM	?	11µM
COc1ccc(Cl)cc1NC(=O)CN(C)C(=O)CCSc1ccc(C)cc1	-	0	19µM	0	-
O=C(NCCO)c1ccc(Cc2nc3ccccc3[nH]2)cc1	0	-	-	-	-
CSc1ncccc1-c1nc2ccccc2[nH]1	0	0	21µM	0	0
COc1ccc(CNC(=O)c2ccc3c(c2)N(Cc2ccccc2F)C(=O)c2ccccc2S3=O)cc1 (configuration not stated)	-	-	0	-	0
COc1cc(/C=C/c2noc(-c3ccccc3O)n2)cc(OC)c1OC	0	0	0	0	0
Clc1ccccc1-c1nc2ccccc2[nH]1	-	2µM	8.5µM	2.8µM	-
CCOc1cccc(-c2cc(C(=O)Nc3ccon3)c3ccccc3n2)c1	-	0	?	0	-
CCOc1ccc(C(=O)Cc2ccc3oc(C(=O)O)cc3c2)c(O)c1	0	0	?	0	0
CCN(CC)C(=O)c1sc2c(c1C)c(=O)n(CCc1ccccc1)c(=O)n2Cc1cc(C)ccc1C	-	-	0	-	-
Cc1ccc(Nc2nnc(SCC(=O)c3c(N)n(C4CC4)c(=O)[nH]c3=O)s2)cc1C	-	0	0.76µM	0	-
O=C(Nc1cnn(C23CC4CC(CC(C4)C2)C3)c1)c1cnn2cccnc12	0	0.45µM	2.1µM	0.56µM	-
COc1ccccc1NC(=O)CSc1nnc2c3ccccc3n(C(C)C)c2n1	-	-	0	-	?
COc1ccc(NC(=O)C2CCN(C(=O)c3sc4nc[nH]c(=O)c4c3C)CC2)cc1Cl	-	-	0	-	-
O=C(Nc1ccc2nsnc2c1)c1cccs1	0	0	0	0	0
SMILES	Luc counter	Rab9 prom act	FLuc counter	NPC1 promoter act	SMN2 splice up
Cc1cc2nc(SCC(=O)Nc3ccccc3C(=O)O)[nH]c2cc1C	0	0	11µM	0	0
O=C(NNC(=O)C12CC3CC(CC(C3)C1)C2)c1ccccc1O	-	0	15µM	0	-
COc1cc(OC)cc(-c2nnc(SCC(=O)N3CCC(C)CC3)o2)c1	-	-	0	-	0
Cc1ccccc1NC(=O)c1onc2c1CCCC2	?	2.5µM	6µM	4.5µM	?
CC(=O)c1cccc(NS(=O)(=O)c2cccc(C(=O)O)c2)c1	0	-	-	-	-
O=C(/C=C/c1cccs1)Nc1cccnc1	?	2.8µM	5.4µM	?	18µM
CCOc1cc(CNC(=O)C(NS(=O)(=O)c2cccs2)C(C)C)cc(OCC)c1OCC (configuration not stated)	-	-	0	-	-
O=C(NNc1nc2c(F)cccc2s1)c1cc(=O)c2ccccc2o1	-	?	5.4µM	?	-
CN(C)C(=O)N1CCN(c2nc(-c3ccccc3)cs2)CC1	-	1.1µM	3µM	2.2µM	-
Cc1ccc(C)c(NC(=O)Nc2nnc(N(CC(C)C)CC(C)C)s2)c1	-	-	0	-	-
Cc1cc(/C(N)=N/OC(=O)c2cccc(Cl)c2)no1	-	0	6.7µM	0	-
COC(=O)c1cccc(NC(=O)NC(=O)c2ccccc2Cl)c1	-	0.35µM	11µM	1.3µM	-
Cc1nc2ccccc2n1CC(=O)NCc1ccccc1	0	0	0	0	-
Cc1ccc(C(=O)Nc2ccc(-n3c(C)nc4ccccc4c3=O)cc2)cc1[N+](=O)[O-]	-	-	0	-	-
Nc1cccc2c1C(=O)N(CCOc1ccc(F)cc1)C2=O	-	1.6µM	2.7µM	1.8µM	-
CSc1ncc2c(n1)-c1ccccc1N(Cc1ccccc1)S2(=O)=O	-	-	0	-	-
O=[N+]([O-])c1ccc(O)c(/C=N/Nc2ccccc2Cl)c1	0	?	4.8µM	1.4µM	13µM
Cc1ccc(Cl)cc1NC(=O)Cn1c(=O)oc2cc(S(=O)(=O)N3CCCC3)ccc21	-	-	0	-	0
CCOc1ccc(-c2c(C)nn3c(C)c(C(=O)NCC(C)c4ccccc4)cnc23)cc1OCC (configuration not stated)	-	-	0	-	-
COC(=O)c1ccc(N/C=C/C(=O)c2ccccc2)cc1	-	0.501µM	0.601µM	?	-
COC(=O)c1cc2oc3ccccc3c2n1Cc1ccc(Cl)cc1	-	-	0	-	0
Cc1cccc(NC(=O)c2sc3nc4c(cc3c2N)CCCCCC4)c1C	-	-	0	-	0
CCc1ccc(-c2nc(CS(=O)CC(=O)O)c(C)o2)cc1 (configuration not stated)	-	?	21µM	0	-
O=C(COC(=O)c1cccnc1Cl)c1cccc(Cl)c1	0	0	13µM	0	0
Cc1cc2n(n1)CCCN2C(=O)Nc1ccccc1C(F)(F)F	-	-	0	-	-
SMILES	Luc counter	Rab9 prom act	FLuc counter	NPC1 promoter act	SMN2 splice up
N/C(=N\OC(=O)c1ccc([N+](=O)[O-])cc1)c1ccc(Br)cc1	-	0	?	0	-
CCNC(=S)N1CCCC(c2nc3ccc(C)cc3[nH]2)C1 (configuration not stated)	0	0	0	0	-
COc1ccc(-c2c(C)nn3c(C(F)(F)F)cc(C)nc23)cc1OC	-	-	0	-	-
Cc1ccc(Cl)c(N/C=C/C(=O)c2ccccc2)c1	-	?	1.07µM	?	-
Cn1c(SCC(=O)c2ccccc2)nnc1-c1ccco1	0	?	21µM	0	0
c1ccc(-c2noc(C34CC5CC(CC(C5)C3)C4)n2)nc1	0	?	11µM	?	13µM
CCOC(=O)c1c(NC(=O)/C=C/c2ccc(C)cc2)sc(C(C)=O)c1C	-	-	0	-	0
CC1=C(C(=O)Nc2cccc(Cl)c2)C2(CCCCCC2)OC1=O	-	-	0	-	-
COC(=O)c1sccc1NC(=O)c1c(Cl)cccc1Cl	-	0	0	0	-
O=C(COc1ccccc1)Nc1nc2ccccc2[nH]1	0	3.5µM	12µM	?	?
O=C(NC1CC(=O)N(c2ccc(F)cc2)C1)c1ccc(S(=O)(=O)N2CCOCC2)cc1 (configuration not stated)	-	-	0	-	-

Compound activity (PubChem)
